Compound activity from PubChem BioAssay.
N370S GC mod: qHTS Assay for Inhibitors and Activators of N370S glucocerebrosidase as a Potential Chaperone Treatment of Gaucher Disease; AID 2101, 2009; hit rate 0.092% among 330,000; N370S GC spleen homogenate, 4MU-glucoside fluorescence; Potency, µM (doses to about 59.4 µM), inactives show top-dose activity change, negative = inhibition, most hits filed as inhibitors;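 note: potency is the fitted concentration of half-maximal effect; 0% = full enzyme activity and -100% = no enzyme basal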
GLA inh pH 4.5: qHTS Assay for Inhibitors of Human alpha-Galactosidase at pH 4.5 | purified enzyme, 4-MU-alpha-Gal fluorescence, pH 4.5 | activity change, negative = inhibition, % at 105 µM | Alpha-galactosidase A (Homo sapiens), P06280 | 230,000 tested, under 10 active;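 note: 0% = full activity with enzyme and -100% = basal without enzyme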
GAA spleen mod: qHTS Assay for Inhibitors and Activators of Human alpha-Glucosidase From Spleen Homogenate; Lysosomal alpha-glucosidase (Homo sapiens), P10253; human spleen homogenate, 4-MU-alpha-glucoside fluorescence; Potency, µM (series often up to 79.9 µM), inactives show top-dose activity change, negative = inhibition, most hits filed as inhibitors; hit rate 0.006% among 240,000;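 note: potency is the fitted concentration of half-maximal effect; 0% = enzyme with vehicle and -100% = no enzyme basal signal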
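AC50 values come from Hill-equation fits of concentration-response data, normalized to no-enzyme and full-activity controls. Enzyme source: 1 ug human spleen homogenate; 1 mM fluorogenic 4-MU glucoside, pH 5.0 citrate buffer, 37 C, 40 min.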
GAA inhib: qHTS Assay for Inhibitors of Human alpha-Glucosidase as a Potential Chaperone Treatment of Pompe Disease. purified human GAA, 4-MU-alpha-glucoside fluorescence. Potency, µM (top dose mostly 76.9 µM), for inactives: at the top dose activity change, negative = inhibition, usual class: inhibitors. AID 1466, 2008. Lysosomal alpha-glucosidase (Homo sapiens), P10253. hit rate 0.005% among 200,000;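 note: potency is the fitted concentration of half-maximal effect; plate controls were uninhibited enzyme wells for no effect and no-enzyme background for full effect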
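Read-out is 4-methylumbelliferone fluorescence (Ex 365/Em 440 nm) after NaOH/glycine stop at pH 10. Enzyme 4 nM, substrate 400 uM, pH 5.0 citrate buffer, 20 min room temperature; AC50 from Hill-equation concentration-response.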
GLA spleen mod: qHTS Assay for Inhibitors and Activators of Human alpha-Galactosidase From Spleen Homogenate. Potency, µM (titrated, usually from 80 µM), inactives show top-dose activity change, negative = inhibition, usual class: inhibitors. AID 2107, 2009. Alpha-galactosidase A (Homo sapiens), P06280. human spleen homogenate, 4MU-alpha-Gal fluorescence, 40 min. hit rate 0.008% among 240,000;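 note: potency is the fitted concentration of half-maximal effect; 0% = enzyme with vehicle and -100% = no enzyme basal signal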
Target sequence (P06280 32-429 limits assumed): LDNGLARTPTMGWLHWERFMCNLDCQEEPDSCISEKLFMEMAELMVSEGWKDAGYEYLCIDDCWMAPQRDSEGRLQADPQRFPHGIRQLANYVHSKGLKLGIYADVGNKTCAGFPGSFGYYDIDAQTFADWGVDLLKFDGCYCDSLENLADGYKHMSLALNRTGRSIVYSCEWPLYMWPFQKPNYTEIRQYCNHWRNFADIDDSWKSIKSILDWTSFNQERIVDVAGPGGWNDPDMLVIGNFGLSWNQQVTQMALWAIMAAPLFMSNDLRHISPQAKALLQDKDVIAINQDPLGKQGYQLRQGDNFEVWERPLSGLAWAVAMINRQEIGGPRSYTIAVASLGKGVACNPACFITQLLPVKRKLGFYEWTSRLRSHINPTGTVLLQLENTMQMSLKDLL
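Spleen homogenate 1 ug + cpd (titration) + 4-MU-alpha-D-galactopyranoside 1 mM; 37C 40 min; 50 mM citrate/phosphate pH 5.0, 0.01% Tween-20; stop pH 10; fluorescence 365/440; AC50 via Hill.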
GAA glycogen: qHTS Assay for Inhibitors and Activators of Human alpha-Glucosidase Cleavage of Glycogen | Lysosomal alpha-glucosidase (Homo sapiens), P10253 | AID 2100, 2009 | hit rate 0.38% among 300,000 | recombinant GAA, glycogen substrate, Amplex Red glucose oxidase fluorescence | Potency, µM (top dose mostly 76.4 µM), for inactives: at the top dose activity change, negative = inhibition, usual class: inhibitors;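 note: potency is the fitted concentration of half-maximal effect; 0% = full enzyme reaction and -100% = no-enzyme basal signal; the screen sought inhibitors and activators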
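Natural-substrate format: glycogen cleavage by 4 nM human enzyme, glucose read by Amplex Red coupling (Ex 573, Em 610 nm). Normalized to enzyme and no-enzyme controls.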
* = called active by the depositor; [ ] = remark or other dose. Shown are actives, neighbours in structure and some others; about 0.43% of the full set was active somewhere. Calls come from the whole dose curve; as a rule, active = well fitted curve in the direction sought with a large enough effect; inconclusive = small, poorly fitted or top-dose-only effect, or another doubt; inactive = no such curve, though single readings can be large; an effect the other way counts as inactive or inconclusive.

Results for Cc1cc(C)cc(N(CC(=O)NC2CCC(C)CC2)S(=O)(=O)c2c(C)[nH]c(=O)[nH]c2=O)c1 (configuration not stated) ?
N370S GC mod: 0.4µM*; GLA inh pH 4.5: -10; GAA spleen mod: -3%; GLA spleen mod: -1%; GAA glycogen: 3%

What do the screens show for `COc1ccc(COC(=O)C2=C(C)NC(=O)NC2c2cccc(OC)c2OC)cc1` (configuration not stated)?
N370S GC mod: -6%; GAA glycogen: 40µM*

What do the screens show for `COc1ccc2c(/C=N/NS(=O)(=O)c3ccc(C)cc3)c[nH]c2c1`?
N370S GC mod: 15%; GLA inh pH 4.5: -1; GAA spleen mod: 3%; GLA spleen mod: 11%; GAA glycogen: 8.9µM*

How did O=C(c1ccc2ccccc2c1)N1CCN(c2ccc(O)cc2)CC1 do in these assays?
N370S GC mod: -19%; GLA inh pH 4.5: -23; GAA spleen mod: -1%; GAA inhib: 5%; GLA spleen mod: 6%; GAA glycogen: 18µM*

What do the screens show for `O=C(NC(=S)N1CCN(c2ccc(O)cc2)CC1)c1cccs1`?
N370S GC mod: -6%; GLA inh pH 4.5: -2; GAA spleen mod: -2%; GLA spleen mod: 5%; GAA glycogen: 10µM*

How did O=C(O)c1ccc(N/N=C/c2ccc(F)c(F)c2)cc1 do in these assays?
N370S GC mod: 4%; GLA inh pH 4.5: -18; GAA spleen mod: -9%; GAA inhib: 12%; GLA spleen mod: 8%; GAA glycogen: inconclusive

What do the screens show for `C#CCOCCOCCOCCNc1nc(N2CCN(C(=O)CCCCCCCCCCNC(=O)[C@@H](CCSC)n3cc(CCO)nn3)CC2)nc(N2CCN(C(=O)CCCCCCCCCCNC(=O)[C@@H]([C@H](C)O)n3cc(C)nn3)CC2)n1`?
N370S GC mod: -13%

How did CCOC(=O)CNc1c(-c2ccccc2)nc2ccc(Cl)cn12 do in these assays?
N370S GC mod: 7%; GLA inh pH 4.5: 7; GAA spleen mod: 0%; GAA inhib: -2%; GLA spleen mod: 18%; GAA glycogen: 4.5µM*

How did CN1CCc2c(sc3c2C(=O)NC(c2ccc(C(C)(C)C)cc2)N3)C1 (configuration not stated) do in these assays?
GAA glycogen: 16%[76.3 µM]

Results for COC(=O)C1=C[C@@H](C(=O)OC)[C@@H]2C3=C(C(=O)C2(C)C)[C@H](c2ccccc2)[C@@H]2C(=O)N(c4ccccc4)C(=O)[C@@H]2[C@@H]3C1 ?
N370S GC mod: -3%; GAA spleen mod: -1%; GLA spleen mod: -2%

What do the screens show for `O=[N+]([O-])c1cc2nc(O)c(O)nc2cc1[N+](=O)[O-]`?
N370S GC mod: 13µM*; GLA inh pH 4.5: -10; GAA spleen mod: -10%; GLA spleen mod: -3%

Results for CN1CCc2cc(O)c(O)cc2C1Cc1ccc(O)c(O)c1 (configuration not stated) ?
N370S GC mod: -10%; GAA spleen mod: 3%; GLA spleen mod: -10%

How did CCNC(=S)Nc1ccc(N2CCCCC2)cc1 do in these assays?
N370S GC mod: 2%; GLA inh pH 4.5: 4; GAA spleen mod: 8%; GAA inhib: -4%; GLA spleen mod: -6%; GAA glycogen: inconclusive

Results for CC[C@H](C)[C@H](NC(=O)[C@H](Cc1ccc(O)cc1)NC(=O)[C@H](Cc1cnc[nH]1)NC(=O)[C@H](CCCNC(=N)N)NC(=O)[C@H](CC(C)C)NC(=O)[C@H](C)NC(=O)[C@H](CO)NC(=O)[C@H](Cc1ccc(O)cc1)NC(=O)[C@H](Cc1ccc(O)cc1)NC(=O)[C@H](CCCNC(=N)N)NC(=O)[C@H](C)NC(=O)[C@H](CCSC)NC(=O)[C@H](CC(=O)O)NC(=O)[C@H](CCC(=O)O)NC(=O)[C@H](C)NC(=O)[C@@H]1CCCN1C(=O)[C@H](C)NC(=O)[C@H](CC(=O)O)NC(=O)[C@H](CCC(=O)O)NC(=O)CNC(=O)[C@@H]1CCCN1C(=O)[C@H](CC(N)=O)NC(=O)[C@H](CC(=O)O)NC(=O)[C@@H]1CCCN1C(=O)[C@H](CCCCN)NC(=O)[C@H](CO)NC(=O)[C@@H]1CCCN1C(=O)[C@@H](N)Cc1ccc(O)cc1)C(=O)N[C@@H](CC(N)=O)C(=O)N[C@@H](CC(C)C)C(=O)N[C@@H](CC(C)C)C(=O)N[C@H](C(=O)N[C@@H](CCCNC(=N)N)C(=O)N1CCC[C@H]1C(=O)N[C@@H](CCCNC(=N)N)C(=O)N[C@@H](Cc1ccc(O)cc1)C(N)=O)[C@@H](C)O ?
N370S GC mod: 2%; GAA spleen mod: 2%; GLA spleen mod: 2%
